This passage reports inhibition results from PubChem BioAssay AID602399 (Sanford-Burnham Center for Chemical Genomics, 2012).

The campaign covered roughly 360,000 compounds. About 2,800 (0.78%) were called active. Rule as the data show it: active = inhibition above about 26%; inactive = the rest. Shown is part of a subset that was picked to be rich in actives.

The test deals with Nicotinate-nucleotide adenylyltransferase NadD (Staphylococcus aureus N315). As to the kind of experiment: S. aureus NadD enzyme activity blockers – biochemical, colorimetric, uHTS, primary screen (AID 602399). As to conditions: purified NadD enzyme, colorimetric absorbance read-out; at 20 µM; stronger effect = higher value.
`CCN(CC)Cc1c(C(=O)N/N=C/c2cccc(OCc3ccc(F)cc3)c2)nnn1-c1nonc1N`: the inhibition is 13.1% (inactive).

As for `CCNC(=O)Nc1ccc(S(=O)(=O)Nc2cnc(C)nc2C)cc1`, the inhibition was 4.03% (inactive).

With `Cc1cc2nc(-c3ccco3)c(Cc3cccc(F)c3)n2c(C)c1Br`, the inhibition was 50.5% (active).

For `CNC[C@H]1Oc2c(NC(=O)C3CCCCC3)cccc2C(=O)N([C@H](C)CO)C[C@@H]1C`, the inhibition is 0.223% (inactive).

For the molecule `COc1ccc(C2(CNC(=O)C(c3ccccc3)c3ccccc3)CCOCC2)cc1OC`, the inhibition was -2.03% (inactive).

On to `COc1ccc(CC(=O)Nc2sc(Cc3ccccc3)c(C)c2C(N)=O)cc1`, for which the inhibition was -6.77% (inactive).

As to `NNC(=O)c1cccc(COCC(F)(F)C(F)F)c1`, the inhibition is 10.9% (inactive).

As to `CCOc1ccc(/C(O)=C2\C(=O)C(=O)N(c3ccc(OC)cc3)C2c2ccccc2[N+](=O)[O-])cc1` (stereo not drawn), the inhibition was -0.376% (inactive).

For the molecule `COc1cccc(CNCCc2c[nH]c3ccccc23)c1OCc1ccccc1F`, the inhibition is -4.86% (inactive).

As for `CCCCCOC(=O)C1=C(C)Nc2nnnn2C1c1ccc(OC)c(OC)c1OC` (stereo not drawn), the inhibition was -2.88% (inactive).

As to `C=CCOc1cccc(C2C(C(=O)c3ccc(C)o3)=C(O)C(=O)N2CCN2CCOCC2)c1` (stereo not drawn), the inhibition is 6.48% (inactive).

With `Cc1c(C#N)c(NC(=O)c2ccccc2)n(Cc2ccccc2)c1C`, the inhibition was -5.49% (inactive).

For `CCOC(=O)c1ccn(S(=O)(=O)c2ccc(C)cc2)c1-c1ccccc1`, the inhibition is -0.973% (inactive).

As for `CN(C)c1ccnc(Oc2ccc(F)cc2)c1C#N`, the inhibition is 0.732% (inactive).

For `N#Cc1ccc(CSc2ncccn2)cc1`, the inhibition is -1.45% (inactive).

Consider `O=C(NCc1ccccc1Cl)c1ccc2c(=O)n(CC3CCCO3)c(=S)[nH]c2c1` (stereo not drawn), for which the inhibition was -3.54% (inactive).

In the case of `O=C(OCc1nnc(-c2ccccc2)o1)c1cc(=O)[nH]c2ccccc12`, the inhibition was -0.542% (inactive).

`Cc1ccc(S(=O)(=O)NC(=O)COc2ccccc2C)cc1`: the inhibition was -3.06% (inactive).

As for `O=C(COC(=O)c1ccc(Cl)nc1)NCc1ccc2c(c1)OCO2`, the inhibition is 0.8% (inactive).

Consider `CC(NC(=S)Nc1ccc(S(N)(=O)=O)cc1)c1ccc2c(c1)OCO2` (stereo not drawn), for which the inhibition was -0.72% (inactive).

Regarding `COC(=O)[C@@]1(Cc2ccc(OC)cc2)[C@H]2c3cc(C(=O)N4CCCC4)n(Cc4ccc(OC(F)(F)F)cc4)c3C[C@H]2CN1C(=O)c1ccccc1`, the inhibition was 15.7% (inactive).

For `COCCNC(=O)C(OC(=O)c1cccs1)c1ccc(F)cc1` (stereo not drawn), the inhibition was 2.74% (inactive).

On to `CCOc1ccc(NC(=O)c2ccc(NC(=O)COC(=O)c3ccc(NC(=O)CC#N)cc3)cc2)cc1`, for which the inhibition was 39.8% (active).

With `Cc1cccc(NC(=O)c2sc3nc4c(c(-c5ccco5)c3c2N)CCC4)c1`, the inhibition was 44.6% (active).

In the case of `Cc1cc(C(=O)CSc2nc(N)cc(=O)[nH]2)c(C)n1-c1cccc(F)c1`, the inhibition was 23.5% (inactive).

For `NC(=O)c1ccc(NC(=O)COC(=O)c2c3c(nc4ccccc24)/C(=C\c2ccc4c(c2)OCO4)CCC3)cc1`, the inhibition is 55.2% (active).

Take `O=C(COC(=O)c1ccc(Oc2ccccc2)cc1)Nc1nnc(-c2ccccc2)o1`: the inhibition is 47.6% (active).

Take `COc1ccc(/C=C/C(=O)c2c(O)cc(OC)cc2OC)cc1`: the inhibition is -0.858% (inactive).

By inhibition is commonly meant the change of the read-out against control, counted positive when it falls.
